# NSD2 inh: inhibitors of human histone methyltransferase NSD2. O96028. NSD2 peptide methylation, AlphaScreen, 120 min. inhibition, % at 12.5 µM. 310,000 compounds, 0.54% hits. AID 743445; in the data active = inhibition above about 50%
# Ecoli rRNA inh: inhibitors of bacterial rRNA selective over humanized ribosomes; E. coli WT GFP vs humanized-ribosome RFP mutants, fluorescence, 24 h; stronger effect = lower value; DMSO median 0, no signal -100; GFP signal change (wild-type ribosome), % (test concentration not listed); 350,000 compounds, 1.6% hits;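 active = significant combined selectivity score with lowered wild-type GFP, culture density cut under 30%, mutant RFP and density less affected; inactive = any of these conditions unmet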
# AF4-AF9 inh: inhibitors of human MLL-AF4/AF9 interaction | AlphaScreen, biotin-AF4 peptide binding to FLAG-AF9 | 350,000 compounds, 0.47% hits | inhibition, % at 10 µM;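 active = every replicate reaching a set inhibition limit, whatever the replicate mean, cut at about 25% in these data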
# Target sequence (P42568 whole entry, looked up): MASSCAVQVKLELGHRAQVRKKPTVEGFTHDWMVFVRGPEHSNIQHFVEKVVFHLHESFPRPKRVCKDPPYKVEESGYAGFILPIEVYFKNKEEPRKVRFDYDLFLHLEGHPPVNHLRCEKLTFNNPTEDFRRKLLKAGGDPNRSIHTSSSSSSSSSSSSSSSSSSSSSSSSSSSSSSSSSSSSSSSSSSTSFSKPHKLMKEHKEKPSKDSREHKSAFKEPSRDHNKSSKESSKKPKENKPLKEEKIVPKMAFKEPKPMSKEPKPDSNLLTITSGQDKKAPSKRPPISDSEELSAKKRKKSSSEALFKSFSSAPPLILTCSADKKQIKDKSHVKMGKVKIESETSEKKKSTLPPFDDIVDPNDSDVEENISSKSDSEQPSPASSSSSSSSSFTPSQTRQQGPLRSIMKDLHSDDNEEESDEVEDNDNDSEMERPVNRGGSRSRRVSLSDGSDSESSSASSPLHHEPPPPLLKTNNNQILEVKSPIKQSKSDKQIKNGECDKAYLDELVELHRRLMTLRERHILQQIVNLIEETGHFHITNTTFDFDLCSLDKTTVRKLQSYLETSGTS
# Casp6 inh: blocks human caspase-6 cleavage activity. P55212. purified caspase-6, Z-VEID-R110 cleavage fluorescence. inhibition, % at 12.5 µM. 350,000 compounds, 0.53% hits;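 active = mean inhibition across replicates at least about 35%, with every replicate also reaching that limit, limit read from the data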
# RAD52 anneal inh: blocks human RAD52 DNA annealing | P43351 | recombinant RAD52 DNA annealing, FRET fluorescence | inhibition, % at 18.7 µM | 360,000 compounds, 0.46% hits | AID 651710;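 active = every replicate showing at least 50% inhibition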
# Numbers stand for hits; 0 = inactive; - = not tested or not shown. Rows were chosen to be rich in hits. Some 2.5% of all compounds tested hit in one or more screens of this group.
SMILES,NSD2 inh,Ecoli rRNA inh,AF4-AF9 inh,Casp6 inh,RAD52 anneal inh
Nc1[nH]n2c(=O)cc(-c3ccccc3)nc2c1N=Nc1ccc(S(N)(=O)=O)cc1,0,-24,0,0,0
CCOC(=O)c1nc2c(ccc3ccccc32)cc1C,0,-31,0,0,0
COc1ccc2c3c(n(C)c2c1)[C@@H](CO)NCC31CCN(Cc2cc(-c3ccccc3)on2)CC1,-,0,36.7,0,58.8
S=C1Nc2ccccc2CS1,0,0,0,-,0
C=C[C@]1(C)C=C2C(=O)[C@@]3(O)OC(=O)[C@@]4(CCCC(C)(C)[C@H]34)[C@@]2(O)CC1,-,0,0,37.4,0
O=C(O)c1c[nH]c2c([N+](=O)[O-])cccc2c1=O,0,0,0,36,0
O=C(CC1(c2ccc(Cl)cc2)C2CC3CC(C2)CC1C3)NCCO (centres undefined),0,-42,0,0,0
O=C1c2ccccc2C(=O)c2c(O)c(O)cc(O)c21,-,0,0,40.9,0
O=C1C=C(O)c2c(O)cc(O)c(O)c2C1=O,-,-,0,70.7,0
COC(=O)c1ccc(/C=C/C(=O)OCC(=O)Nc2ncc(Cl)cc2Cl)cc1,0,-,0,0,0
COc1ccc(CCNCc2cc(C)n(-c3ccc(OC)cc3)c2C)cc1,0,0,39,0,0
COc1ccc(C(=O)O/N=C(\C)c2ccccc2)cc1,0,-,-,-,-
O=C(CCl)Nc1cn(-c2ccccc2)nc1-c1ccc(F)cc1,0,-24,0,0,0
COc1ccc(C(=O)NC(=S)Nc2ccc(CN3CCOCC3)cc2)cc1Cl,0,0,0,0,0
CC(C)C(=O)Nc1nnc(NC(=S)Nc2ccccc2)s1,0,-34,0,0,0
COc1ccc(CN2CCn3ncc(C(=O)Nc4ccccc4)c3C2=O)cc1,0,-,-,-,-
CN1CCN(c2ccc(-c3cccc(NC(=O)COc4ccc(Cl)cc4)c3)nn2)CC1,0,-30,0,0,0
N#Cc1ccc(-c2ccc3c(c2)[C@H]2[C@H](CCN2S(=O)(=O)c2ccccc2F)[C@H](CO)N3)cc1,-,0,-,-,-
C(#CSCc1ccccc1)SCc1ccccc1,0,0,0,0,0
O=C(NN=Cc1cc(Cl)ccc1[N+](=O)[O-])c1ccco1,0,-19,0,0,0
Oc1ccc(C=NNc2ccccn2)c(O)c1,0,0,42,-,0
CNC[C@H]1Oc2c(NS(=O)(=O)c3cn(C)cn3)cccc2C(=O)N([C@H](C)CO)C[C@H]1C,-,0,0,0,0
CO[C@H]1CN(C)C(=O)c2ccc(NC(=O)NC(C)C)cc2OC[C@H](C)N(C)C[C@H]1C,-,0,0,0,0
CN(C)c1ccc(N=Cc2cccn2C)cc1,-,0,50,0,0
O=C(Nc1cccc(Cl)c1)N1C[C@H]2[C@@H](c3ccccc31)[C@@H](CO)N2C(=O)c1cccnc1,-,0,0,0,0
SMILES,NSD2 inh,Ecoli rRNA inh,AF4-AF9 inh,Casp6 inh,RAD52 anneal inh
Cn1c(SCC(=O)N(Cc2ccccc2)C(C)(C)C)nc2ccccc21,0,-31,0,0,0
Cc1ccc(-c2c[n+](CC(=O)c3cccs3)c3n2CCC3)cc1,0,-43.7,0,0,0
COc1ccc2c3c([nH]c2c1)[C@@H](CO)N(C(=O)CN(C)C)CC31CCN(Cc2ccccc2Cl)CC1,-,0,30.1,0,0
Cc1ccccc1N1C(=O)Cc2ccccc2C1=O,0,0,0,54,0
CN(C)CCN(C(=O)c1ccc2c(c1)OCCO2)c1nc2ccc(Cl)cc2s1,0,0,0,0,0
O=C(N/N=C/c1ccc(O)cc1)Nc1cccc2nsnc12,0,-31,0,0,0
Cc1noc(C)c1S(=O)(=O)N(C)C[C@@H]1Oc2c(NS(C)(=O)=O)cccc2C(=O)N([C@@H](C)CO)C[C@H]1C,-,0,0,0,0
CS/C(=N\S(=O)(=O)c1cccs1)Nc1ccc(Cl)cc1,0,-30,0,0,0
COCC(=O)N1CC2(CCN(Cc3ccccc3Cl)CC2)c2c([nH]c3cc(OC)ccc23)[C@@H]1CO,-,0,0,0,0
O=C(C[C@@H]1C=C[C@H](NC(=O)C2CC2)[C@H](CO)O1)Nc1nccs1,-,0,0,83,0
Nc1nn(-c2ccccc2)c(N)c1N=Nc1cccc(F)c1,0,-35.8,0,0,0
O=C(C[C@@H]1CC[C@@H](NC(=O)Nc2cc(F)ccc2F)[C@@H](CO)O1)NCCCN1CCOCC1,-,0,0,0,0
CCCCNC(=O)O[C@@H]1C[C@@H]2CCN3C(=O)CCC[C@H]([C@H]1CC)[C@H]23,-,0,94.2,0,0
O=C(NC(=S)Nc1ccc(S(=O)(=O)Nc2nccs2)cc1)c1ccccc1F,0,-22,0,0,0
COc1cccc(C(=O)OC(C)C(=O)NCC2CCCCC2)c1 (centres undefined),0,0,0,36,0
COc1cccc(C(=O)NC(=S)Nc2ccc(N3CCCC3)cc2)c1,0,-,-,-,-
COc1ccc(OCC(=O)Nc2ccc(N3CCCCC3)cc2)cc1,0,0,0,0,0
O=C(C1CCCC1)N1CC[C@H]2[C@H](CO)Nc3ccc(Br)cc3[C@H]21,-,0,0,0,0
O=[N+]([O-])c1ccc(NN=Cc2ccccc2O)nc1,0,0,0,0,0
C[C@@H]1CN([C@H](C)CO)C(=O)c2cc(NC(=O)Cc3ccccc3)ccc2O[C@@H](C)CCCCO[C@@H]1CN(C)CC1CCCCC1,-,0,0,0,0
c1ccc(OCc2noc(CN3CCC(C4CCCCC4)C3)n2)cc1 (centres undefined),0,0,0,0,0
C/C(=N\Nc1ccccn1)c1ccc2c(c1)OCO2,0,0,0,0,0
Cc1ccc(S(=O)(=O)N(C)C)cc1NC(=O)CN1C(=O)NC2(CCCCCC2)C1=O,0,0,0,0,0
O=C(C1CCCC1)N1CC[C@@H]2[C@@H](CO)Nc3ccc(Br)cc3[C@@H]21,-,0,0,0,0
O=S(=O)(c1ccccc1F)N1CCC(Oc2ccc(-n3cnnn3)cc2)CC1,0,-28.2,0,0,0
Cc1nn(-c2ccccc2)c(N)c1N=Nc1cccnc1,0,-22.1,0,0,0
COc1cccc2c(SCC(=O)N/N=C/c3ccc(O)c(O)c3)cc(C)nc12,132,0,0,-,0
O=C(C[C@@H]1C=C[C@H](NS(=O)(=O)c2ccccc2)[C@@H](CO)O1)NCc1ccc(Cl)c(Cl)c1,-,0,0,0,0
CS(=O)(=O)Nc1ccccc1C(=O)NCCSCc1ccccc1,0,0,0,0,0
Nc1nn2c(-c3ccccc3)cc(=O)[nH]c2c1N=Nc1ccc(O)cc1,-,0,0,0,0

# Screening results from PubChem BioAssay.
